# Compounds with a hit are over-represented: about 1.5% of the library has one in this group of screens.
# RAD54 branch: inhibitors of human RAD54 branch migration. Q92698. RAD54 Holliday junction branch migration, FAM/BHQ fluorescence. inhibition, % at 10.4 µM. 360,000 tested, 0.14% active. AID 602329;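 active = mean normalized replicate activity at least 40 and at least half of replicates scoring 40 or more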;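 note: 0% = median of neutral control wells and 100% = median of positive control wells; inhibitors cause a drop in the FAM fluorescence signal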
# N-glyco inh: N-linked glycosylation inhibition | reporter increase, % at 12.5 µM | D54 ERlucT glycosylation luciferase reporter, 24 h; percent of 100 nM tunicamycin response | 360,000 tested, 0.23% active;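 active = mean luciferase reporter signal, scaled so untreated is 0 and the glycosylation-blocking control 100, at or above a set limit in every replicate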;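 note: luciferase carries N-glycosylation sites so blocking glycosylation raises the light; 0% = median of neutral control wells and 100% = median of 100 nM tunicamycin wells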
# DNA FID counter: fluorescent intercalator displacement, NS3 helicase counter-screen | DNA fluorescent intercalator displacement, fluorescence | inhibition, % at 7.9 µM | 290,000 tested, 0.17% active | AID 1845; in the data active = inhibition above about 37%;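 note: 0% = vehicle and 100% = reference compound; higher means more ethidium bromide displaced from hairpin DNA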
# RAD52 inh: inhibitors of human RAD52 DNA annealing. inhibition, % at 18.7 µM. 360,000 tested, 0.46% active. recombinant RAD52 DNA annealing, FRET fluorescence;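 active = every replicate showing at least 50% inhibition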
# miR122 inh: miR-122 inhibition in Huh7 cells; Huh7 miR-122 Renilla luciferase sensor, 48 h; neutral wells = 0, positive control = 100; activation (reporter increase), % at 12.5 µM; 340,000 tested, 0.3% active;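 active = mean replicate activation score at least 90 and every replicate individually at or above 90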;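 note: higher luciferase means less miR-122 activity so hits act as miR-122 inhibitors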
# CendR NRP1 mod: alters CendR peptide binding to human NRP-1 | inhibition, % at 25 µM | 360,000 tested, 0.85% active | AID 602438 | FAM-RPARPAR peptide binding to NRP-1, fluorescence polarization | O14786;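 active = inhibition or corrected inhibition above about 18%, plus a signal ratio from 0.5 to 1.5, limit read from the data, passing the limit was not always enough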
# The depositor's hits bear a star; i = inactive; x = no result shown; [ ] = dose if it differs, or a comment.
SMILES,RAD54 branch,N-glyco inh,DNA FID counter,RAD52 inh,miR122 inh,CendR NRP1 mod
O=C(c1n[nH]c2ccccc12)N1CCN(S(=O)(=O)c2ccc3ccccc3c2)CC1,12.0,4.1,-4.5,x,12.1,47.4*
COCC#Cc1ccc([C@H]2[C@H]3CN(C(=O)c4ccncc4)CC(=O)N3[C@H]2CO)cc1,x,x,x,15.5,x,x
COC(=O)c1c(C(=O)OC)c(-c2ccc(C(C)(C)C)cc2)n2c1CS(=O)C2 (configuration not stated),-6.0,-0.6,-28.1,2.4,2.1,16.6
Cc1ccc(S(=O)(=O)Nc2ccc(-n3cnnn3)cc2)c(C)c1,-7.5,0.2,x,-16.9,148.7*,0.8
CCOc1ncccc1C(=O)N1CCN(c2cc(Cl)ccc2C)CC1,x,30.2*,-26.7,-13.5,x,-2.8
Cc1nn(-c2ccc(Cl)c(Cl)c2)c(=O)c2ccccc12,-3.4,-1.6,1.2,x,-0.7,38.1*
CC(NC1=CC(=O)c2cccnc2C1=O)C(O)c1ccccc1 (configuration not stated),x,-17.8,x,-8.2,24.1,35.7*
Nc1ccc(N=Nc2ccccc2)c2ccccc12,3.7,1.8,13.3,-12.4,x,2.8
O=C(N/N=C/c1ccc2c(c1)OCO2)c1cc(-c2ccco2)nc2ccccc12,-1.3,10.4,x,-20.0,11.2,-24.4
O=S1(=O)N=CN(Cc2cccc(F)c2)c2ccccc21,5.5,1.0,-2.5,x,156.9*,-11.4
CCC(C)NCC(=O)Nc1ccc(-c2nc3cc(NC(=O)CNC(C)CC)ccc3o2)cc1 (configuration not stated),10.6,-1.9,9.7,x,-5.5,9.0
CC=Cc1ccc2n(c1=O)C[C@@H]1[C@@H](CO)[C@H](C(=O)N(C)C)N(CCC)[C@H]21 (mixture of isomers),x,x,x,-12.0,x,x
COc1ccc(NC(=S)N(CCN2CCOCC2)Cc2ccccc2F)cc1,x,0.9,-14.7,-18.8,x,24.1*
Cc1cc(C)cc(NS(=O)(=O)c2cc(Br)cnc2N)c1,6.5,0.9,-19.7,-4.0,97.7*,-2.9
COC(=O)c1sc(N)c(C(=O)OC)c1CSc1nnc(-c2ccccc2Cl)n1C,-2.2,0.2,-27.6,x,103.7*,-8.4
N=C(N)c1ccc(N)cc1,46.5,0.0,x,99.6*,0.3,16.6
CCCCCCCN1C(Nc2ccccc2)=NC[C@@H]1Cc1ccccc1,5.6,9.1,14.7,25.9,2.3,26.2*
COC(=O)CCCC1=CC2=C(c3ccccc3)C(=O)C(C)(OC(=O)C3CCCC3)C(=O)C2=CN1Cc1ccco1 (configuration not stated),-6.6,1.6,x,-30.3,2.3,29.5*
CCC(=O)Nc1ccc2c(c1)OC[C@@H](C)N(C(=O)CC)C[C@@H](C)[C@@H](OC)CN(C)C2=O,x,x,x,x,6.9[16.7 µM],x
CN(C)CCn1c(=O)n(Cc2ccccc2)c(=O)c2c3c(sc21)CCCCC3,1.1,0.1,0.3,14.2,19.6,-4.7
CC(C)(C)OC(=O)N1CCN(C(=O)c2[nH]cnc2C(=O)NCc2ccccc2)CC1,-1.3,4.5,x,-9.1,-6.1,33.4*
CCOC(=O)C(NC(=O)CCl)(Nc1sc(C)c(CC)c1C#N)C(F)(F)F (configuration not stated),x,10.9,-4.6,x,x,6.0
C[C@H]1CN([C@@H](C)CO)C(=O)Cc2cc(NS(C)(=O)=O)ccc2O[C@H]1CN(C)C(=O)Nc1ccc(F)cc1,-3.1,x,x,-0.6,-2.6[16.7 µM],x
COCC(=O)N(C)C[C@@H]1Oc2cc(-c3cccnc3)ccc2S(=O)(=O)N([C@@H](C)CO)C[C@@H]1C,5.9,x,x,-2.2,-3.8[16.7 µM],x
C[C@@H]1CCCCO[C@H](CN(C)Cc2ccncc2)[C@@H](C)CN([C@@H](C)CO)C(=O)c2cc(NC(=O)CCC(F)(F)F)ccc2O1,-10.0,x,x,-0.2,1.1[16.7 µM],x
Cc1cccc(C(CC(=O)NCCc2ccccc2)c2ccccc2)c1O (configuration not stated),-4.4,-4.4,-20.9,-28.3,3.2,21.1*

# Compound activity as filed in PubChem.
